Test results taken from PubChem BioAssay (NCI).
Compounds without any hit were thinned out: in the full panel of roughly 79,000, 15% have a hit. Calls of active or inactive are those of the source. Rule as the data show it: active = growth inhibition above about 70%; inactive = the rest.

Key:
[1] = NCI Yeast Anticancer Drug Screen. Data for the rad50 strain (AID 155);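 also: 0% = growth of vehicle-only cultures of the same strain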; conditions: S. cerevisiae rad50 strain growth inhibition; at 50.0 µM; active compounds read high
Method in brief: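 Relative growth inhibition (compound vs vehicle) was measured in yeast with a defined repair-gene alteration.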

[2] = NCI Yeast Anticancer Drug Screen. Data for the mec2-1 strain (AID 157); conditions: S. cerevisiae mec2-1 strain, at 50.0 µM, active compounds read high
Method in brief: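 Compounds were applied to mec2-1 yeast cells. Their growth was then compared with that of vehicle-treated cultures to give growth inhibition.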

[3] = NCI Yeast Anticancer Drug Screen. Data for the sgs1 mgt1 strain (AID 161);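 also: 0% = growth of cultures given vehicle only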; conditions: S. cerevisiae sgs1 mgt1 strain, at 50.0 µM, active compounds read high
Method in brief: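 This yeast growth screen uses a strain with defined DNA-repair lesions; compound-treated growth is compared with vehicle-treated growth.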

[4] = NCI Yeast Anticancer Drug Screen. Data for the cln2 rad14 strain (AID 165);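 also: 0% = growth equal to vehicle treated cultures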; conditions: S. cerevisiae cln2 rad14 strain, at 50.0 µM, active compounds read high
Method in brief: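 Strain: cln2 rad14 yeast, altered in cell cycle control and DNA damage repair. Read-out: growth inhibition vs vehicle.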

[5] = NCI Yeast Anticancer Drug Screen. Data for the bub3 strain (AID 167); conditions: S. cerevisiae bub3 mutant strain, at 50.0 µM, active compounds read high
Method in brief: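 Screening used yeast with an engineered genetic alteration affecting cell cycle control. Compound-exposed cultures were compared with vehicle cultures, and reduced growth was taken as inhibition.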

[6] = NCI Yeast Anticancer Drug Screen. Data for the mlh1 rad18 strain (AID 175); conditions: S. cerevisiae mlh1 rad18 strain growth inhibition; at 50.0 µM; active compounds read high
Method in brief: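 A repair-deficient yeast strain is exposed to test compound, and growth is scored relative to vehicle-treated controls.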

Measured: growth inhibition

CCC1SC(C)C(=O)NC1=O (configuration not stated)
inactive: [1] -14.8% | [2] 3.9% | [3] -0.7% | [4] -14.3% | [5] -8.2% | [6] 37.1%

COc1ccc(CCn2nccc2C)cc1
inactive: [1] -60.9% | [2] -4% | [3] -4.3% | [4] -17.9% | [5] -9.4% | [6] -18.4%

CC(C)N(C(=O)c1cccc2ccccc12)C(C)C
inactive: [1] 16.4% | [2] 6.95% | [3] 8.35% | [4] 4.55% | [5] 8% | [6] 32.2%

Cc1ccc(N=NC(=O)NNc2ccc(C)cc2Br)c(Br)c1
inactive: [1] 19.4% | [2] -8.8% | [3] -3.8% | [4] 15.2% | [5] -6.5% | [6] 14.6%

O=C(O)/C(=N\O)c1cnnn1-c1ccccc1
inactive: [1] -5.95% | [2] 11.9% | [3] -8.45% | [4] 3.35% | [5] -17.6% | [6] -25.9%

Cc1cc(C)c(C(=O)c2ccccc2C)c(C)c1
inactive: [1] 21.3% | [2] -1% | [3] -0.35% | [4] -23.5% | [5] 11.3% | [6] 15.7%

Nc1nc2c(c(=O)[nH]1)NC(CCNc1ccc(C(=O)NC(CCC(=O)O)C(=O)O)cc1)CN2 (configuration not stated)
inactive: [1] 14% | [2] 14.9% | [3] 25.6% | [4] 19.6% | [5] 7.65% | [6] 16.1%

O=c1[nH]c(=O)n(C2CC(O)C(CO)O2)cc1C#Cc1ccc(F)cc1 (configuration not stated)
inactive: [1] -3.45% | [2] 19.2% | [3] -15.2% | [4] -5.6% | [5] 3.85% | [6] -8.95%

O=[N+]([O-])c1ccc(N=NNc2ccc([N+](=O)[O-])cc2)cc1
inactive: [1] 4.5% | [2] -13% | [3] -2.05% | [4] -38.1% | [5] -2.95% | [6] 5.4%

CCOC(=O)C(O)(C#CC(C)C)C1CCCC1 (configuration not stated)
inactive: [1] -15% | [2] 13% | [3] -4.65% | [4] 5% | [5] -6.4% | [6] -6.65%

O=C1Nc2cc(Cl)ccc2N=CC1NC(=O)C(c1ccccc1)c1ccccc1Cl (configuration not stated)
inactive: [1] -33.1% | [2] -11.6% | [3] -6.15% | [4] -15.9% | [5] -6.8% | [6] -17.8%

CCc1c2cc(OC)c(OC)cc2cc2c3cc(OC)c(OC)cc3cc[n+]12 (tested in a mixture with another compound)
inactive: [1] -23.1% | [2] -22.4% | [3] -20.1% | [4] -20.9% | [5] -42% | [6] -11.7%

FC12CCC(F)(CC1)CC2
inactive: [1] -7.85% | [2] 20.1% | [3] -7.5% | [4] -13.9% | [5] 7.6% | [6] -2.55%

[N-]=[N+]=Nc1ccccc1C(=O)NCCNC(=O)c1ccccc1N=[N+]=[N-]
inactive: [1] -7.4% | [2] -31.9% | [3] 2.25% | [4] 6.85% | [5] 2.6% | [6] 6.75%

CCCCCCCCCCCCN=Cc1cc(Cc2ccc(O)c(C=NCCCCCCCCCCCC)c2)ccc1O
active: [1] 85.7% | [2] 80.4% | [3] 91.3% | [4] 84.2% | [5] 83.7% | [6] 96%

C=C1C(=O)C23C(O)CC4C5(C)CCCC4(C(O)OC5)C2C(OC(C)=O)CC1C3O (configuration not stated)
inactive: [1] 10.3% | [2] 8.45% | [3] 11.4% | [4] 10.1% | [5] -7.3% | [6] 0.75%

CC12CCC(=O)OC1(C)OC(=O)CC2 (configuration not stated)
inactive: [1] 10.4% | [2] 17.1% | [3] 2.85% | [4] -5.75% | [5] 7.7% | [6] -7.7%

CCOC(=O)c1c(N)n(-c2ccccc2)c(=S)n(-c2ccccc2)c1=O
inactive: [1] -17% | [2] -24.4% | [3] -32.5% | [4] 14.6% | [5] -40.2% | [6] -41.4%

CN[C@H]1CC[C@]23C[C@]24CC[C@]2(C)[C@@H]([C@H](C)N(C)C)CC[C@@]2(C)[C@@H]4CC[C@H]3C1(C)C
inactive: [1] 1.3% | [2] -4.65% | [3] 9.2% | [4] 6.35% | [5] 8.25% | [6] -63.8%

COC(=O)C(N)C(C)(C)S (configuration not stated)
inactive: [1] -9.9% | [2] -2.75% | [3] -3.65% | [4] -10% | [5] 6.85% | [6] 2.5%

O=S(=O)(c1ccccc1)N1CCN(S(=O)(=O)c2ccccc2)c2ccccc21
inactive: [1] 58.9% | [2] 23.9% | [3] -3.75% | [4] 3.9% | [5] 43.6% | [6] 53.9%

CCCC1c2c(cc(=O)[nH]c2O)C(=O)N1Cc1ccccc1 (configuration not stated)
inactive: [1] -10.2% | [2] -16.5% | [3] -14.4% | [4] 17.8% | [5] -17.6% | [6] -0.9%

CCC(=O)Oc1ccccc1C(C)C
inactive: [1] 9.8% | [2] -14.6% | [3] 1.9% | [4] 8.55% | [5] -6.25% | [6] 12.2%

Cc1no[n+]([O-])c1C(=O)NN
inactive: [1] 6.35% | [2] 6.6% | [3] -14.3% | [4] -46.8% | [5] -20.1% | [6] -12.4%

Nc1ccnn2c(-c3ccccc3)nnc12
inactive: [1] -0.55% | [2] 1.85% | [3] -5.7% | [4] 4.25% | [5] 12.4% | [6] 2.35%

CC1c2c(ccc3ccccc23)CCC1CC1CCCc2ccc3ccccc3c21 (configuration not stated)
inactive: [1] 45.6% | [2] -6.15% | [3] 4.7% | [4] 2.2% | [5] -1% | [6] 17.7%

OCc1c(CO)c(C(F)(F)F)n2c1CCC2
inactive: [1] 9.9% | [2] -4.1% | [3] 9.15% | [4] -14.3% | [5] 9.65% | [6] 2.55%

COC(=O)c1c(C)ccc(C)c1C(=O)c1c(C)cc(C)cc1C
inactive: [1] -14.6% | [2] 11.5% | [3] 5% | [4] -28.1% | [5] 24.3% | [6] 4.1%

COC(=O)NC(Nc1ccc(C)cc1)(C(F)(F)F)C(F)(F)F
inactive: [1] 11.9% | [2] -8.9% | [3] -39.6% | [4] 5.9% | [5] -2.65% | [6] -4.7%

CSC1(SC2=NCCN2)SC2(NCCN2)S1
inactive: [1] 1.75% | [2] -10.8% | [3] -41.6% | [4] -24.1% | [5] -1.55% | [6] -18.1%

C=C(Cl)COc1ccc(C(=O)c2ccccc2)cc1
inactive: [1] -4.5% | [2] -9% | [3] -6.5% | [4] -64% | [5] -7.25% | [6] -14.9%

OCC1OC(n2cnc3c(Cl)nc(Nc4ccc(Cl)c(Cl)c4)nc32)CC1O (configuration not stated)
inactive: [1] 7.45% | [2] -0.2% | [3] -12.9% | [4] -0.4% | [5] -16.9% | [6] 66%

ClCCCCSC1CCCCC1
inactive: [1] -5.7% | [2] -9.15% | [3] -5.4% | [4] -3.1% | [5] 0.6% | [6] -25.1%

O=C1C=CC(=O)C2C1C21C2CCCC(C2)C2CCCC1C2 (configuration not stated)
inactive: [1] -11.2% | [2] 16.3% | [3] 4.05% | [4] -23% | [5] -0.65% | [6] 20.1%

O=c1[nH]c2c(Cl)cccc2c2ccccc12
inactive: [1] 40.5% | [2] 18.9% | [3] -7.45% | [4] -18.1% | [5] -17.9% | [6] 14.3%

CC(C(=O)c1ccc(Cl)cc1)[n+]1cc(Br)cc(Br)c1 (configuration not stated)
inactive: [1] -22.6% | [2] -14.2% | [3] -9.3% | [4] -19.4% | [5] -21.4% | [6] -10.2%

CCCCCCCCCCCCCCS(=O)(=O)CCCl
inactive: [1] -5.85% | [2] -6.1% | [3] -21.2% | [4] -6.1% | [5] -5.2% | [6] -7.5%

Cc1ccccc1CN
inactive: [1] 28.9% | [2] 3.05% | [3] -10.8% | [4] 1.05% | [5] 18.3% | [6] 23.6%

CCCCC[N+](CCCCC)(CCCCC)CCCCC
inactive: [1] -10.8% | [2] -16.4% | [3] -27.4% | [4] 8.4% | [5] 14% | [6] -13.5%

O=C1c2ccccc2-c2nc(-c3cccs3)cc3c2c1nc1ccccc13
inactive: [1] 41.2% | [2] 21.4% | [3] 29.1% | [4] 21.9% | [5] 25% | [6] 36.2%

Cc1[nH]c2ccccc2c1C(c1cc(Cl)cc(Cl)c1O)c1c(C)[nH]c2ccccc12
inactive: [1] 29.8% | [2] 26.1% | [3] 25.8% | [4] -1.9% | [5] -5.05% | [6] 37.8%

NC1=NC(=O)N(C2CC(O)C(COP(=O)(O)O)O2)C(I)C1 (configuration not stated)
inactive: [1] 31.9% | [2] 0% | [3] 12.9% | [4] -28.6% | [5] -0.6% | [6] 13.2%
